# Screens: PubChem, National Center for Advancing Translational Sciences (NCATS)
# Sampled rows, rich in hits. Any-hit rate of the full collection: about 9.4%.
# FLuc counter – firefly luciferase modulation, counter-screen for miR-21 project; purified FLuc, Km substrates, luminescence inhibition; Potency, µM (top dose mostly 57.5 µM), without a hit: at the top dose activity change, negative = inhibition, usual class: inhibitors; hit rate 6.9% among 360,000; AID 588342;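 further: plate controls were vehicle for no effect and reference inhibitor for full effect; nearly all actives have a fitted effect of over 55% in size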
# Target sequence (P08659 whole entry, looked up): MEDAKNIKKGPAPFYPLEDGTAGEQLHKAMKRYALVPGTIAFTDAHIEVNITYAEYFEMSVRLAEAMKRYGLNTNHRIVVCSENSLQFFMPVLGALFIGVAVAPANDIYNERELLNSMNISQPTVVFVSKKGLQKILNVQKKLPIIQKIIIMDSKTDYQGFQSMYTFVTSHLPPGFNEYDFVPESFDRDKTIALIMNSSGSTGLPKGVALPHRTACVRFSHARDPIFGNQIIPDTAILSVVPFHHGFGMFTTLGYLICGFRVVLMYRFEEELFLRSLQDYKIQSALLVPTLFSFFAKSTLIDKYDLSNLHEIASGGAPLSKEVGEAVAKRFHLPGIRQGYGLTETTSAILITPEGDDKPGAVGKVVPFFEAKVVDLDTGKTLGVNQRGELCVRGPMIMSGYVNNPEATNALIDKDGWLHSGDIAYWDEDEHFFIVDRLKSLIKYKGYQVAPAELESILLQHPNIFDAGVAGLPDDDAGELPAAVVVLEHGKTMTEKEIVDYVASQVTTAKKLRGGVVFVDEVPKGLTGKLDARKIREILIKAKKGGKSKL
#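 Purified P. pyralis luciferase (10nM final) with 10uM D-luciferin and 10uM ATP (Km levels) in 50mM Tris acetate pH 7.5, 10mM Mg acetate, 0.01% Tween-20, 0.05% BSA; qHTS 6-point titration, ~60 µM downward; luminescence read.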
# ELG1 repair inh – ELG1-dependent DNA repair inhibition; HEK293T ELG1-luciferase reporter, luminescence, 16 h; DNA damage induced by 5-fluorouridine; Potency, µM (series often up to 46.1 µM), for inactives: at the highest dose activity change, negative = inhibition, hits mostly inhibitors; hit rate 2.3% among 330,000; AID 504467; further: on the % scale 0 is the no-effect control and ±100 the full control effect; nearly all actives have a fitted effect of over 55% in size
#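 5-Fluorouridine DNA damage + compound/DMSO, 2,000 cells/well, 16 h, 37 °C/5% CO2. ONE-Glo, 30 min RT, luminescence. Readout = decrease in reporter signal.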
# NPC1 prom act – NPC1 promoter activation; Potency, µM (titrated, usually from 9.22 µM), inactives show top-dose activation, actives largely listed as activators; Huh7 NPC1 promoter luciferase reporter, 24 h; AID 485313; hit rate 2.4% among 320,000; further: % of control where 0% means no effect; nearly all actives have a fitted effect of over 60% in size
#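 Stable NPC1-promoter luciferase Huh7 line; cpd (DMSO) 24 h, 37 °C, 5% CO2; Amplite luciferase reagent 10 min RT; luminescence readout. qHTS format.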
# ELG1 genotoxic – genotoxicity induction in ELG1-luciferase HEK293T cells; AID 504466; HEK293T ELG1-luciferase reporter, luminescence, 16 h; Potency, µM (doses to about 46 µM), for inactives: at the top dose activity change, positive = activation, most hits filed as activators; hit rate 1.3% among 330,000; further: % of control where 0% means no effect; nearly all actives have a fitted effect of over 60% in size
#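 HEK293T cells expressing luciferase-tagged ELG1 were treated with compound or DMSO for 16 hr at 37°C. Luciferase activity was then read after 30 min with ONE-Glo at room temperature; rising signal flags genetic stress.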
# SMN2 splice up – enhancers of SMN2 splice variant expression; HEK293 SMN2-luciferase splicing reporter, luminescence, 30-36 h; Potency, µM (highest dose often 46.1 µM), for inactives: at the highest dose activity change, positive = activation, hits mostly activators; hit rate 2.8% among 210,000; further: % of control where 0% means no effect; nearly all actives have a fitted effect of over 55% in size
#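 HEK293 cells carry an SMN2 minigene-luciferase reporter in which exon 7 inclusion puts luciferase in frame. Cells were seeded at 2000 cells/well, attached for 10-12 hours, then exposed to compounds for 30-36 hours at 37C before ONE-Glo luminescence.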
# Rab9 prom act – activators of Rab9 promoter; Potency, µM (highest dose often 9.22 µM), without a hit: top-dose activation, negative = inhibition, usual class: activators; AID 485297; Huh7 Rab9 promoter-luciferase reporter, luminescence, 24 h; hit rate 2.8% among 320,000; further: % of control where 0% means no effect; nearly all actives have a fitted effect of over 60% in size
#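 Using Huh7 cells stably transfected with Rab9 promoter–luciferase, compounds were incubated 24 h at 37 °C, 5% CO2; luciferase luminescence was read 10 min after reagent addition.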
# * hit, by the source's call; ? = inconclusive; · = no result given; [ ] = another dose, or the depositor's remark. The call rests on the fitted dose curve; in most records, active means well fitted curve in the direction sought with a large enough effect; inconclusive means small, poorly fitted or top-dose-only effect, or another doubt; inactive means no such curve, though single readings can be large; an effect the other way counts as inactive or inconclusive. Potency means the concentration at half of the fitted maximal effect.
SMILES,FLuc counter,ELG1 repair inh,NPC1 prom act,ELG1 genotoxic,SMN2 splice up,Rab9 prom act
CC1CCC(=O)N(CCSc2ccccc2)CC1 (configuration not stated),5.36µM*,?,1.12µM*,?,·,0.891µM*
O=C1OC(c2ccc(F)cc2)=N/C1=C\c1ccc(Br)o1,6.01µM*,5.5%,-11.1%,0.2%,8.1%,-0.9%
COCC(=O)Nc1nc2ccccc2s1,?,·,·,·,19.6%,·
O=C(OCc1ccco1)c1ccc2c(c1)N(Cc1ccc([N+](=O)[O-])cc1)C(=O)c1ccccc1S2,-1.8%,·,·,·,·,·
COc1cc(Cl)ccc1OCc1cc(C(=O)NCC(C)c2ccccc2)no1 (configuration not stated),21.3µM*,-0.9%,-2.0%,-2.3%,·,2.0%
O=[N+]([O-])c1cccc(/C=N/Nc2nnc(-c3ccccc3)c(-c3ccccc3)n2)c1,-0.4%,-3.4%,-0.2%,-1.6%,-7.3%,-0.5%
COc1cc(-c2nnn(CC(=O)Nc3ccc(OC(F)(F)F)cc3)n2)cc(OC)c1OC,-17.1%,·,·,·,-17.4%,·
CCCC[C@]12Cc3cc(OC)c(OC)cc3C(O1)C1=C(O2)C(=O)c2ccccc2C1=O,-7.7%[11.5 µM],·,3.2%[1.84 µM],·,·,-2.2%[1.84 µM]
COc1cc2c(cc1OC)C(NC(=O)C(F)(F)F)CNC2=O (configuration not stated),0.1%,11.6µM*,-3.3%,-14.8%,-17.5%,-8.7%
COc1ccccc1NC(=O)Nc1nc(CC(=O)NCc2c(F)cccc2F)cs1,1.2%,?,-0.1%,-1.3%,·,1.1%
Oc1ccc(/C=N/Nc2cccc3cccnc23)c(O)c1,4.78µM*,?,9.4%,6.51µM*,12.6µM*,3.16µM*
COc1cc(-c2cc(C(=O)Nc3ccc(S(N)(=O)=O)cc3)c3ccccc3n2)cc(OC)c1OC,-16.0%,?,-1.5%,-21.8%,·,-3.7%
COC(=O)c1ccc(CSc2ncnc3c2nnn3-c2ccc(F)cc2)o1,8.49µM*,6.3%,2.7%,3.2%,-10.0%,-8.7%
O=C(Oc1ccccc1)c1ccc(COC(=O)c2cnccn2)cc1,?,-17.6%,0.3%,10.8%,5.9%,0.0%
Cc1ccc2nc(-c3ccco3)c(Nc3ccc4c(c3)OCCO4)n2c1,10.7µM*,·,·,·,7.8%,·
Cc1cc(C)c2nc(N3CCCC(C(=O)NCCCN4CCOCC4)C3)sc2c1 (configuration not stated),?,?,23.3%,15.4%,14.1µM*,?
COC(=O)c1cc2oc3ccccc3c2n1CC(=O)Nc1ccc(C)cc1Cl,1.0%,·,·,·,5.4%,·
O=C(Nc1ccc(Cl)cc1)N1CCC(c2nc(-c3ccccc3Cl)no2)CC1,-11.8%,13µM*,2.7%,-2.5%,-46.0%,-11.8%
CC(C)[C@@H](CC(=O)N[C@@H]1CCNC[C@H]1C(=O)N[C@H](CC(=O)N[C@@H](CCC(=O)O)CC(=O)O)Cc1ccccc1)NC(=O)C[C@H](Cc1c[nH]c2ccccc12)NC(=O)[C@@H]1CNCC[C@H]1N,·,·,·,·,6.6%,·
O=C(c1cccc(F)c1)N1CCC(c2c[nH]c3ccccc23)(c2c[nH]c3ccccc23)CC1,5.7%,·,·,·,0.1%,·
Cc1ccc(OCCn2c(C3CC(=O)N(Cc4ccc(F)cc4)C3)nc3ccccc32)c(C)c1 (configuration not stated),-7.3%,·,·,·,·,·
CCOc1ccccc1NC(=O)c1nn(-c2ccc(C)cc2)c(=O)n(C)c1=O,-1.6%,·,·,·,·,·
Cc1cc(C)c(S(=O)(=O)N2CCOC2CNC(=O)C(=O)NCCCN2CCOCC2)c(C)c1 (configuration not stated),8.49µM*,?,2.51µM*,?,·,1.41µM*
CCOC(=O)c1sc(NC(=O)c2ccc(Cl)s2)cc1C,0.601µM*,?,?,2.31µM*,7.94µM*,1µM*
COc1cc(C(=O)N=c2sc3c(C)ccc(OC)c3n2C)cc(OC)c1OC,?,-5.2%,-1.3%,4.2%,·,2.0%
SMILES,FLuc counter,ELG1 repair inh,NPC1 prom act,ELG1 genotoxic,SMN2 splice up,Rab9 prom act
CSc1ccccc1N=Cc1nc(-c2ccccc2)oc1O,9.53µM*,12.0%,1.3%,?,28.3%,-3.6%
CSc1nc2sc3c(c2c(=O)n1-c1ccc(F)c(Cl)c1)CCN(C(C)=O)C3,0.6%,·,·,·,9.9%,·
CC(=O)c1cccc(NC(=O)c2sc(-n3nc(C)c(Cc4ccc5c(c4)OCO5)c3C)nc2C)c1,4.6%,·,·,·,·,·
CCOc1ccc(NC(=O)c2cccc(NC(=O)c3ccccc3)c2)cc1,?,?,?,4.8%,·,29.8%
CCc1ccccc1NC(=O)Cn1ccn(-c2cc(C)cc(C)c2)c(=O)c1=O,-12.8%,·,·,·,·,·
CCOC(=O)c1sc(NC(=O)CSc2nc3ccccc3s2)c(C(=O)OCC)c1C,0.8%,?,4.5%,6.3%,0.4%,-0.4%
O=C(c1ccc(Br)s1)N(Cc1cccnc1)c1nc2ccc(F)cc2s1,-7.1%,·,·,·,·,·
O=C(NCC(c1ccco1)N1CCN(c2ccccc2F)CC1)c1ccc2c(c1)OCO2 (configuration not stated),2.5%,13µM*,1.4%,-6.3%,·,0.8%
COc1ccc2nc(NC(=O)Cc3cccs3)sc2c1,12µM*,?,2.82µM*,6.51µM*,10.1%,2.82µM*
COc1cc(SC)ccc1C(=O)Nc1ccc(OCC(=O)N2CCOCC2)cc1,0.477µM*,?,2.82µM*,?,·,1.78µM*
CC(=O)N1c2ccc(S(=O)(=O)N3CCC(C(=O)N4CCN(c5ccc(Cl)cc5)CC4)CC3)cc2CC1C (configuration not stated),0.3%,-23.6%,-8.7%,-5.7%,·,-9.7%
CCC(C(=O)Nc1ccc(C(=O)OC)cc1)n1nc(-c2ccc(C)cc2)c2c(c1=O)CCCC2 (configuration not stated),-0.8%,·,·,·,-15.4%,·
Cc1c(C(C)NC(=O)c2cc(COc3cccc4cnccc34)on2)cnn1C (configuration not stated),-9.0%,3.66µM*,-18.6%,-9.4%[9.26 µM],·,-24.5%
Cn1c(=NC(=O)c2ccco2)sc2ccccc21,2.69µM*,?,?,4.11µM*,4.47µM*,?
Cc1ccnc(NC(=O)CNC(=O)c2ccc3ccccc3c2)c1,?,?,0.3%,20.6µM*,·,-1.9%
COc1ccc(/C=C2\N=C(C)OC2=O)cc1[N+](=O)[O-],-2.8%,12.8%,-0.3%,-0.4%,·,2.4%
Cc1ccc(-c2csc(NC(=O)c3ccc(F)cc3)c2C(=O)O)cc1,12µM*,?,?,-6.5%,·,3.98µM*
O=C(Cn1nnc(-c2ccccc2)n1)N1CCCCC1,0.0%,?,26.9%,?,·,?
CCOc1ccccc1C(=O)N1CCCCC1CCN1CCOCC1 (configuration not stated),-0.3%,·,·,·,8.3%,·
